Reference: PubChem BioAssay
The source made the active and inactive calls.

Legend:
Albumin (Bos taurus) = Albumin (Bos taurus) (UniProt P02769); experiment: bovine serum albumin binders on microarray, profiling panel, artefact control for SMM control protein annotation, biochemical, small-molecule microarray, Alexa647 label, 635/667 nm fluorescence (AID 1118); conditions: BSA-A647 binding, fluorescence 635 nm, higher = more signal;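 note: score merges 667 nm emission intensity and signal-to-noise per printed compound spot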
[1] = small-molecule microarray binders of probe aXIP, primary screen, biochemical, NeuroSMM set, 635/667 nm fluorescence (AID 1119); conditions: higher = more signal, called active from +8 up or from −8 down;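 note: probe is the protein aXip251-270 applied at 1 µg/mL to compound-printed slides; binding of probe to printed compounds measured as 667 nm fluorescence plus signal to noise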
[2] = small-molecule binders of probe aNOTCH3, primary screen, biochemical, small-molecule microarray, 635/667 nm fluorescence (AID 1120); conditions: higher = more signal;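 note: probe is a biotin-tagged antibody raised against NOTCH3 rather than NOTCH3 protein; score merges spot fluorescence near 667 nm with spot signal to noise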
[3] = small-molecule binders of probe aNOTCH2, primary screen, biochemical, small-molecule microarray, 635/667 nm fluorescence (AID 1121); conditions: higher = more signal;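 note: score merges feature fluorescence read at 667 nm with its signal to noise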
[4] = target: Carbonic anhydrase 2 (Homo sapiens) (UniProt P00918); experiment: CAII small-molecule binders, profiling panel, biochemical, small-molecule microarray, Alexa647-labelled CAII (AID 1122); conditions: CAII-A647 binding fluorescence, higher = more signal
[5] = COS7 lysate on small-molecule microarray, probe aHis, 635 nm (AID 1123); conditions: COS7 cell lysate, fluorescence, higher = more signal;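 note: z-score combines 667nm fluorescence intensity with signal-to-noise per printed compound spot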
[6] = compound binding in COS7 lysate, probe aLAP1, primary screen, cell lysate, small-molecule microarray (AID 1124); conditions: probe aLAP1, fluorescence, higher = more signal;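 note: lysate comes from COS7 cells expressing LAP1 and is applied at 0.3 µg/mL; score merges spot fluorescence near 667 nm with signal-to-noise over triplicate slides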
Sam68 (KHDRBS1) = experiment: Sam68 small-molecule binders, primary screen, biochemical, small-molecule microarray, 635 nm fluorescence (AID 1125); conditions: small-molecule microarray binding, higher = more signal;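 note: score merges 667 nm channel intensity with signal to noise over triplicate slides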
[7] = test system: Chordin-like protein 2 (CHRDL2); experiment: CHRDL2 small-molecule binders, primary screen, biochemical, small-molecule microarray, 635 nm fluorescence (AID 1126); conditions: small-molecule microarray binding, fluorescence 635 nm; higher = more signal;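 note: printed compound slides probed with Chrdl2 protein at 4 µg/mL for 1 h at 4 C; score merges 667 nm emission intensity with signal to noise over three replicate slides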
[8] = target: Concanavalin-A (Canavalia ensiformis) (UniProt P02866); experiment: ConA small-molecule binders, primary screen, artefact control for SMM control protein annotation, biochemical, small-molecule microarray, Alexa647 label, 635 nm (AID 1127); conditions: ConA-A647 binding fluorescence, higher = more signal;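 note: z combines 667 nm emission intensity with signal-to-noise across three replicate slides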
Concanavalin-A (Canavalia ensiformis), sequence (P02866 whole entry, looked up): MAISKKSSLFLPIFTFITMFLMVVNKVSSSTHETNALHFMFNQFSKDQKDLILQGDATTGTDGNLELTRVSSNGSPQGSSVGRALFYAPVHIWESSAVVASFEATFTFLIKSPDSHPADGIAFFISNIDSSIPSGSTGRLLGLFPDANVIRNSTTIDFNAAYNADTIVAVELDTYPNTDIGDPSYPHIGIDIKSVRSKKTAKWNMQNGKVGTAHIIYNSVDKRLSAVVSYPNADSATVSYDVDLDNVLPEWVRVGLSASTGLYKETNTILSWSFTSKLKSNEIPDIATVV

Albumin (Bos taurus), sequence (P02769 whole entry, looked up): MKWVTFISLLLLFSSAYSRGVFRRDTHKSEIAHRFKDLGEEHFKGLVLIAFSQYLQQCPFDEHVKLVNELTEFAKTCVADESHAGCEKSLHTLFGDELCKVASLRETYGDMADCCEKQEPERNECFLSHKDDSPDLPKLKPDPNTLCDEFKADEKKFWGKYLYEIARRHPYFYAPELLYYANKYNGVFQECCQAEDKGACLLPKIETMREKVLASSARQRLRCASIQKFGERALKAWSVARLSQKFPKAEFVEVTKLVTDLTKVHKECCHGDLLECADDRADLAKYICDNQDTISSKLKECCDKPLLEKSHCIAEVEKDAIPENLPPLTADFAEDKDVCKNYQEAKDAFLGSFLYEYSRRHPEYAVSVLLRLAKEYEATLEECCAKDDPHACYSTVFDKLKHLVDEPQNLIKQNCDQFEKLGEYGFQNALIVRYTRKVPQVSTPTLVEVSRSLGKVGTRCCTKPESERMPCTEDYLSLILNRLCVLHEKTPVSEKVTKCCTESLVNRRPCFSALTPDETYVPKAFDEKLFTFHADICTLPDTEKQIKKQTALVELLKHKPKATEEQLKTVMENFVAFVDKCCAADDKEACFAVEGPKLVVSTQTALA

Row | Structure (SMILES) | composite z-score (Albumin (Bos taurus)) | composite Z-score [1] | composite z-score [2] | composite z-score [3] | composite z-score [4] | composite z-score [5] | composite z-score [6] | composite z-score (Sam68 (KHDRBS1)) | composite z-score [7] | composite z-score [8]
1 | COC(=O)[C@@]1(Cc2ccc(F)cc2)[C@H]2c3cc(C(=O)N(C)C)n(CC4CC4)c3C[C@H]2CN1C(=O)c1ccccc1 | 1.02 | -0.0191 (inactive) | 1.65 | 0.904 | 0.773 | 3.27 | 0.698 | 1.35 | -0.542 | 1.1
2 | O=C1NC(=O)C2C1C=CC(C(O)Cc1ccccc1)N2Nc1ccc(Cl)cc1Cl (stereo not given) | 0.809 | -0.082 (inactive) | 0.198 | -0.11 | 0.803 | 2.07 | -0.226 | -1.18 | -1.15 | -0.652
3 | C=CCOC(=O)[C@H]1[C@@H]2C(=O)O[C@@H](c3ccccc3)[C@@H](c3ccccc3)N2[C@@H](c2ccc(OCCOC(=O)[C@@H]3C[C@@H]4C(=O)N[C@@H](CCCCN(C)C)C(=O)N4[C@@H]3c3ccc(O)cc3)cc2)[C@]12C(=O)Nc1ccc(I)cc12 | -0.342 | 0.711 (inactive) | -0.0111 | -0.18 | 0.574 | 1.66 | 0.278 | 1.3 | 1.24 | 1.15
4 | C=CC[C@@]1(C(=O)NCc2ccccc2)N=C(c2ccc(OCCCO)cc2)O[C@@H]1c1ccccc1N=[N+]=[N-] | 0.98 | -0.108 (inactive) | 0.355 | 0.0186 | 0.712 | 3.18 | 0.736 | 1.3 | -0.623 | 0.906
5 | COc1ccc(C(=O)Nc2ccc(CN3C(=O)[C@@]4(O[C@@H](CCO)[C@H]([Si](C)(C)c5ccc(OC)cc5)[C@H]4C)c4ccccc43)cc2)cc1 | -0.338 | 0.673 (inactive) | 0.0034 | -0.0999 | 0.531 | 0.81 | 0.292 | 1.3 | 0.959 | 1.14
6 | C[C@@H]1ON(c2cccc(C(=O)OC(C)(C)C)c2)[C@H](c2ccc(Br)cc2)[C@H]1C(=O)N1C(=O)OC[C@H]1Cc1ccccc1 | 0.0512 | 0.0724 (inactive) | 0.0325 | -0.0454 | 0.133 | 1.2 | 0.261 | 1.21 | 0.52 | 1.09
7 | C=CCC(OC(C)=O)[C@@H]1[C@@H](N(Cc2cccc3ccccc23)C(=O)c2ccc(-c3ccccc3)cc2)c2cc(OCCCO)ccc2N1C(=O)Cc1ccc(OC)cc1 (stereo not given in full) | 0.173 | -0.829 (inactive) | -0.0232 | -0.143 | 0.0745 | 0.0863 | -0.0691 | -0.0453 | -0.147 | 0.0866
8 | CCCC#C[Si](O[C@H](CC)c1cn([C@H](CO)Cc2ccccc2)nn1)(C(C)C)C(C)C | 0.868 | -0.483 (inactive) | -0.108 | -0.0986 | 0.667 | 0.516 | -0.126 | 0.838 | 0.322 | 0.632
9 | COC(=O)C=C(CC(O)c1cccc(Cl)c1)OC (stereo not given) | 1.04 | 1.22 (inactive) | 0.936 | 0.436 | 0.811 | 0.461 | 1.02 | 0.0579 | 0.091 | -0.115
10 | CN(C)CCCCCCNC(=O)[C@@H]1C[C@@H]2C(=O)N[C@@H](CCCCN)C(=O)N2[C@@H]1c1cccc(OCCO)c1 | 1.05 | 7.35 (inactive) | 1.79 | 0.72 | 0.92 | 2.35 | 1.2 | 1.32 | 1.2 | 1.24
11 | N#Cc1ccc(NN2C(C(O)c3c(F)cccc3Cl)C=CC3C(=O)N(c4ccccc4)C(=O)C32)cc1 (stereo not given) | 1.09 | 0.238 (inactive) | -0.095 | 0.0563 | 0.396 | 3.25 | 1.55 | 1.29 | -0.768 | 1.13
12 | COc1ccc(CCNC(=O)[C@@]2(C)c3ccccc3C(=O)N(Cc3cc(F)cc(C(F)(F)F)c3)[C@H]2c2ccc(CO)cc2)cc1 | -0.825 | 0.633 (inactive) | -0.189 | -0.054 | 0.726 | 1.71 | 0.54 | -0.342 | 0.126 | -0.307
13 | COC(=O)[C@@]1(Cc2ccc(OC)cc2)[C@H]2c3cc(C(=O)N4CCCC4)n(Cc4ccccc4)c3C[C@H]2CN1C(=O)c1ccccc1 | 1.05 | 0.401 (inactive) | 1.75 | 1.06 | 0.791 | 3.09 | 0.399 | 0.846 | -0.401 | 1.08
14 | CN(C)C(=O)[C@@]1(Cc2ccccc2)N=C(c2ccc(OCCCO)cc2)O[C@H]1c1ccccc1N=[N+]=[N-] | 0.952 | -0.0707 (inactive) | 0.516 | -0.0422 | 0.765 | 2.88 | 0.935 | 1.29 | 0.152 | 1.13
15 | C=CCOC(=O)[C@@H]1[C@H]2C(=O)O[C@H](c3ccccc3)[C@H](c3ccccc3)N2[C@H](c2ccc(OCCOC(=O)[C@@H]3C[C@@H]4C(=O)N[C@@H](CCCCN(C)C)C(=O)N4[C@@H]3c3ccc(O)cc3)cc2)[C@@]12C(=O)Nc1ccc(I)cc12 | 0.848 | 0.412 (inactive) | 0.0738 | -0.177 | 0.275 | 1.83 | -0.157 | 1.29 | 1.15 | 1.16
16 | COc1ccc(C(O)C2C=CC3C(=O)NC(=O)C3N2Nc2ccccn2)c2ccccc12 (stereo not given) | 0.304 | 0.224 (inactive) | -0.0431 | -0.101 | 0.879 | 0.452 | -0.14 | -0.328 | 0.485 | 0.495
17 | CN1C(=O)C2C=CC(C(O)C3CC=CCC3)N(NC(=O)OC(C)(C)C)C2C1=O (stereo not given) | 1.03 | 3.41 (inactive) | 0.178 | -0.121 | 0.713 | 3.19 | 0.532 | 1.32 | 0.547 | 0.627

Row | Structure (SMILES) | composite z-score (Albumin (Bos taurus)) | composite Z-score [1] | composite z-score [2] | composite z-score [3] | composite z-score [4] | composite z-score [5] | composite z-score [6] | composite z-score (Sam68 (KHDRBS1)) | composite z-score [7] | composite z-score [8]
18 | CCOC(=O)C1=CCC(c2ccccc2)N(S(=O)(=O)CC[Si](C)(C)C)C1 (stereo not given) | -0.149 | 0.0503 (inactive) | -0.392 | -0.188 | -0.35 | -0.177 | -0.0394 | -0.717 | 0.165 | -0.0238
19 | CN1C(=O)C2C=CC(C(O)C3=C[C@H]4C[C@@H](C3)C4(C)C)N(Nc3ccccc3)C2C1=O (stereo not given in full) | 0.566 | -0.636 (inactive) | 0.169 | -0.0712 | 0.645 | 1.75 | -0.678 | 1.31 | 0.307 | 0.782
20 | COc1cc2c(cc1O)C=[N+](Cc1cccc(OC(F)(F)F)c1)CC2 | 0.828 | 0.0714 (inactive) | -0.0879 | -0.172 | 0.61 | -0.784 | 0.173 | -0.933 | 0.156 | -0.27
21 | C=CCC(OC(C)=O)[C@@H]1[C@@H](N(Cc2ccc(-c3cccc(C(F)(F)F)c3)o2)C(=O)Cc2ccc(F)cc2)c2cc(OCCCO)ccc2N1C(=O)Cc1ccc(OC)cc1 (stereo not given in full) | -0.0141 | -0.105 (inactive) | -0.0918 | -0.124 | -0.498 | -1 | -0.348 | -3.75 | 0.149 | -1.29
22 | CCN(CC)c1ccc(N2CC=CC34O[C@@H]5/C=C\CCCOC(=O)C5[C@H]3C(=O)N(CCO)[C@@H]4C2=O)cc1 (stereo not given in full) | -0.633 | 0.858 (inactive) | -0.299 | -0.14 | 0.78 | 0.534 | 0.485 | -0.526 | -1.39 | -0.362
23 | CCCCN1CC=CC23O[C@@H]4C=CCOC(=O)[C@@H]4[C@H]2C(=O)N(CCCCCO)[C@@H]3C1=O (stereo not given in full) | 0.914 | 0.102 (inactive) | -0.199 | -0.0422 | 0.858 | 1.8 | 1.3 | -0.445 | -0.769 | -1.08
24 | CN1C(=O)[C@]2(Cc3ccccc3)N=C(c3ccc(OCCCO)cc3)O[C@@H]2c2ccccc21 | 0.18 | 0.307 (inactive) | 0.0927 | -0.0734 | 0.635 | 2.51 | 0.824 | 1.29 | 0.572 | 0.953
25 | O=C1OCC=C[C@H]2OC34C=CCN(CCN5CCOCC5)C(=O)[C@H]3N(CCCO)C(=O)[C@@H]4[C@@H]12 (stereo not given in full) | 0.416 | 0.103 (inactive) | -0.206 | -0.122 | -0.0692 | 0.357 | -0.126 | 0.356 | 0.0732 | 0.551
26 | O=C1C2C=CC(C(O)C(c3ccccc3)c3ccccc3)N(n3cnnc3)C2C(=O)N1Cc1ccccc1 (stereo not given) | 0.057 | 0.0479 (inactive) | 0.116 | -0.0294 | 0.635 | 2.61 | 0.599 | 1.3 | 0.121 | 1.07
27 | O=C(O)[C@@]1(CCS(=O)(=O)c2ccccc2)COC(c2ccc(OCCCO)cc2)=N1 | -0.344 | 0.714 (inactive) | -0.15 | -0.108 | 0.815 | 1.63 | 0.0237 | -0.39 | -0.724 | -0.0647
28 | C=C(COC)/C(=C/C[C@@H](OC(C)=O)c1ccc(CO)o1)c1cnc2ccccc2c1 | 0.555 | 0.319 (inactive) | 0.25 | 0.0616 | 0.944 | 0.229 | 0.846 | 1.29 | 1.39 | 1.2
29 | CCCCCCC#C[Si](O[C@H](c1ccccc1)c1cn([C@H](CO)Cc2ccccc2)nn1)(C(C)C)C(C)C | -0.188 | -0.377 (inactive) | -0.158 | -0.14 | 0.855 | 1 | 0.256 | 0.729 | -0.346 | -0.0362
30 | CCOC(=O)C[C@H]1[C@H](OC(=O)c2cc3ccccc3oc2=O)[C@@H](NC(=O)Cc2ccc(OC)cc2)c2cc(OCCCO)ccc2N1C(=O)c1ccccc1 | 0.722 | 0.311 (inactive) | -0.0324 | -0.0986 | 0.091 | 0.386 | -0.0727 | 0.687 | 0.328 | -0.256
31 | CCOC(=O)C[C@H]1[C@H](OC(=O)c2ccc(C(=O)c3ccccc3)cc2)[C@@H](NC(=O)c2ccc(-c3ccccc3)cc2)c2cc(OCCCO)ccc2N1C(=O)c1ccccc1 | 0.0256 | 2.04 (inactive) | -0.0411 | -0.11 | 0.0733 | 1.31 | 0.032 | 1.31 | 0.303 | 0.989
32 | CC[C@@H]1C=C(C(=O)O)[C@H](c2ccco2)N1S(=O)(=O)c1ccc(C)cc1 | -0.179 | 0.33 (inactive) | -0.128 | -0.108 | 0.689 | 0.059 | 0.591 | 0.125 | 0.209 | -1.29
33 | COCCOC(=O)N1C(=O)[C@@]2(c3cc(C#CC4=CCCCC4)ccc31)[C@H](C(=O)Nc1nc3ccccc3s1)[C@H]1C(=O)O[C@H](c3ccccc3)[C@H](c3ccccc3)N1[C@@H]2c1ccc(OCCO)cc1 | 0.1 | -0.114 (inactive) | 0.0286 | -0.148 | 0.0924 | 0.417 | 0.338 | 1.16 | 0.984 | 1.03
